Measured values as given in the antibiotic and cytotoxicity screens of Wong et al. (2023).
Out of some 39,000 compounds screened, about 3,300 (8.5%) were called active. The list comes from a sample in which actives are over-represented; it also holds similar structures and randomly drawn compounds.

System: HepG2
Assay: cytotoxicity call (relative viability < 0.9)
Settings: 10 µM

| Structure (SMILES) | cytotoxicity call |
| --- | --- |
| C[C@@H]1CN([C@H](C)CO)C(=O)Cc2cc(NS(=O)(=O)c3ccccc3)ccc2O[C@H]1CN(C)Cc1ccc(Cl)c(Cl)c1 | active |
| O=C(NC1CCCCC1)[C@@H]1C(c2ccc(Cl)cc2)=C(S(=O)(=O)c2ccccc2)C(=O)N1Cc1ccc(-c2ccccc2)cc1 | inactive |
| COCCNC(=O)C[C@@H]1CC[C@@H]2[C@H](COc3ccc(NC(=O)Nc4cccc(F)c4)cc3C(=O)N2C)O1 | inactive |
| C[C@H](CO)N1C[C@H](C)[C@H](CN(C)C(=O)Nc2ccc(C(F)(F)F)cc2)OCCCC[C@H](C)Oc2ccc(NS(=O)(=O)c3ccc(F)cc3)cc2C1=O | inactive |
| O=C(O)c1cc2ccc(O)c(=O)c-2c(O)c(O)c1 | inactive |
| C[C@H]1CN([C@@H](C)CO)C(=O)Cc2cc(NC(=O)Nc3ccccc3)ccc2O[C@@H]1CN(C)Cc1ccc(Oc2ccccc2)cc1 | active |
| COc1ccc2c3c(n(c2c1)C)[C@H](CO)N(CC1CCCC1)C[C@]13CCN(CC1)C(=O)Nc1ccccc1 | inactive |
| C[C@@H]1CCCCO[C@@H](CN(C)Cc2ccc(C(F)(F)F)cc2)[C@@H](C)CN([C@H](C)CO)C(=O)c2cc(NC(=O)CCCN(C)C)ccc2O1 | inactive |
| C[C@@H]1CN([C@@H](C)CO)C(=O)c2cc(C#Cc3cccnc3)cnc2O[C@H]1CN(C)S(=O)(=O)c1ccccc1F | inactive |
| C[C@H]1CN([C@@H](C)CO)S(=O)(=O)c2ccc(-c3cncnc3)cc2O[C@H]1CN(C)C(=O)c1cccc(F)c1 | inactive |
| CCS(=O)(=O)Nc1ccc2c(c1)C(=O)N(C)C[C@H](OC)[C@@H](C)CN(Cc1ccccn1)[C@H](C)CO2 | inactive |
| C[C@@H]1CN([C@@H](C)CO)C(=O)c2cc(NS(=O)(=O)c3ccc(F)cc3)ccc2O[C@@H](C)CCCCO[C@@H]1CN(C)C(=O)Nc1ccc(F)cc1 | inactive |
| C=CCOC(=O)[C@@H]1[C@H]2C(=O)O[C@H](c3ccccc3)[C@H](c3ccccc3)N2[C@H](c2ccc(OCCOC(=O)[C@H]3C[C@H]4C(=O)NCC(=O)N4[C@H]3c3ccc(O)cc3)cc2)[C@@]12C(=O)Nc1ccccc12 | inactive |
| C[C@H]1CCCCO[C@H](CN(C)S(=O)(=O)c2ccc(Cl)cc2)[C@@H](C)CN([C@@H](C)CO)C(=O)c2cc(NS(=O)(=O)c3cccs3)ccc2O1 | inactive |
| C[C@@H]1CN([C@H](C)CO)C(=O)Cc2cc(NC(=O)Nc3ccc(C(F)(F)F)cc3)ccc2O[C@@H]1CN(C)S(C)(=O)=O | inactive |
| C[C@@H]1CCCCO[C@@H](CN(C)Cc2ccncc2)[C@H](C)CN([C@@H](C)CO)C(=O)c2cc(NC(=O)Nc3ccccc3)ccc2O1 | inactive |
| COc1ccc(S(=O)(=O)N(C)C[C@H]2Oc3ccc(NS(=O)(=O)c4ccccc4)cc3CC(=O)N([C@H](C)CO)C[C@@H]2C)cc1 | inactive |
| C[C@@H]1CN([C@H](C)CO)C(=O)c2cc(NC(=O)Nc3ccc(C(F)(F)F)cc3)ccc2O[C@@H](C)CCCCO[C@H]1CN(C)Cc1ccc2c(c1)OCO2 | active |
| C[C@@H]1CN([C@@H](C)CO)C(=O)c2cc(NC(=O)Nc3ccccc3)ccc2O[C@@H](C)CCCCO[C@@H]1CN(C)S(=O)(=O)c1cccs1 | inactive |
| COc1ccc(CCN(C)CCCOc2ccc(S(=O)(=O)c3c(C(C)C)c4ccccc4n3C)cc2)cc1OC | active |

| Structure (SMILES) | cytotoxicity call |
| --- | --- |
| C[C@H](CO)N1C[C@H](C)[C@@H](CN(C)S(=O)(=O)c2ccc(Cl)cc2)OCCCC[C@H](C)Oc2ccc(NC(=O)Nc3ccc(F)cc3)cc2C1=O | inactive |
| C[C@@H]1CN([C@H](C)CO)C(=O)c2cc(NC(=O)Nc3ccc(C(F)(F)F)cc3)ccc2O[C@@H]1CN(C)Cc1ccc(C(=O)O)cc1 | inactive |
| CC(C)[Si]1(C(C)C)O[C@@H](c2ccccc2)c2cc(C3CC3)nc(-c3ccc(Oc4ccccc4)cc3)c21 | inactive |
| C[C@@H]1CC[C@]2(C(=O)O[C@@H]3O[C@H](CO)[C@@H](O)[C@H](O)[C@H]3O)CC[C@]3(C)C(=CC[C@H]4[C@@]5(C)C[C@@H](O)[C@H](O)[C@@](C)(CO)[C@@H]5CC[C@]43C)[C@@H]2[C@]1(C)O | inactive |
| CO[C@@H]1CN(C)C(=O)c2cc(NC(=O)C3CCCC3)ccc2OC[C@@H](C)N(C(=O)Nc2ccc(C(F)(F)F)cc2)C[C@H]1C | inactive |
| C[C@H](CO)N1C[C@H](C)[C@@H](CN(C)S(=O)(=O)c2cccs2)Oc2ccc(NS(=O)(=O)c3ccc(F)cc3)cc2CC1=O | inactive |
| C[C@@H]1CN([C@H](C)CO)C(=O)c2cc(NC(=O)Cn3cnnn3)ccc2O[C@@H]1CN(C)S(=O)(=O)c1cn(C)cn1 | inactive |
| CNC(=O)C[C@H]1CC[C@H]2[C@@H](COC[C@@H](O)CN2C(=O)c2ccccn2)O1 | inactive |
| C[C@@](Cc1ccccc1)(NC(=O)CN)c1ccccc1 | inactive |
| C[C@@H]1CCCCO[C@H](CN(C)S(=O)(=O)c2ccc(Cl)cc2)[C@H](C)CN([C@H](C)CO)C(=O)c2cc(NC(=O)CCC(F)(F)F)ccc2O1 | active |
| COc1ccc(S(=O)(=O)Nc2ccc3c(c2)[C@H]2C[C@H](CC(=O)NCC4CC4)O[C@@H](CO)[C@H]2O3)cc1 | inactive |
| C[C@H](CO)N1C[C@H](C)[C@@H](CN(C)Cc2ccc(Cl)c(Cl)c2)Oc2ccc(NC(=O)Nc3ccccc3)cc2C1=O | inactive |
| C[C@H](CO)N1C[C@H](C)[C@@H](CN(C)CC2CC2)OCCCC[C@H](C)Oc2ccc(NC(=O)Nc3ccccc3)cc2C1=O | inactive |
| C[C@H]1CN([C@@H](C)CO)C(=O)c2cccc(NC(=O)c3nc4ccccc4s3)c2O[C@@H]1CN(C)Cc1ccc(-c2ccccc2)cc1 | inactive |
| O=C(OC1Cc2c(O)cc(O)cc2OC1c1cc(O)c(O)c(O)c1)c1cc(O)c(O)c(O)c1 (stereo not given) | inactive |
| O=C(C[C@H]1CC[C@H]2[C@@H](COC[C@H](O)CN2Cc2cc(F)ccc2F)O1)N[C@@H]1CCN(Cc2ccccc2)C1 | inactive |
| COC(=O)[C@@]12O[C@@H]1[C@H](O[C@@H]1O[C@H](CO)[C@@H](O)[C@H](O)[C@H]1O)C[C@H]1[C@]3(C)C[C@@H](c4ccoc4)OC(=O)[C@H]3CC[C@]12C | active |
| C[C@@H]1CCCCO[C@@H](CN(C)Cc2ccc(C(F)(F)F)cc2)[C@@H](C)CN([C@H](C)CO)C(=O)c2cc(NC(=O)NC3CCCCC3)ccc2O1 | inactive |
| Cc1ccc(S(=O)(=O)Nc2cccc3c2O[C@@H](CN(C)CC2CC2)[C@@H](C)CN([C@@H](C)CO)C3=O)cc1 | inactive |
